This is a sample that favours compounds with a hit; in the whole collection about 7.9% have one here.
HCV inh – HCV inhibition; Potency, µM (doses to about 41.8 µM), inactives show at the top dose activity change, negative = inhibition, usual class: inhibitors; AID 651820; 3.4% of 340,000 active; Huh7.5.1 HCVcc-Cre infection, luciferase reporter, 44 h; active = well fitted inhibition curve with a large enough effect; inconclusive = small, poorly fitted or top-dose-only effect, or another doubt; inactive = no such curve, though single readings can be large or run the other way; also: potency is read from the fitted curve at half-maximal effect
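Whole-lifecycle infectious HCVcc-Cre system; cells 1,000/well, compound then virus (~0.5 moi) added 4 h after plating, 44 h culture. Luciferase read 15 sec following 15 min substrate incubation, room temp.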
FMDV inh – blocks foot and mouth disease virus. 1.2% of 410,000 active. Potency, µM (doses to about 57.9 µM), for inactives: top-dose activity change, negative = inhibition, hits mostly inhibitors. FMDV antiviral cell-based qHTS; calls by dose curve; tested in HEK293T cells; also: read-out not given here; potency is read from the fitted curve at half-maximal effect; nearly all actives have a fitted effect of over 45% in size
Marburg entry inh – blocks Marburg virus binding to or entry into cells; Potency, µM (series often up to 37.8 µM), for the others: at the highest dose activity change, negative = inhibition, actives largely listed as inhibitors; 1.8% of 300,000 active; AID 540276; Marburg virus pseudotyped entry inhibition, cell reporter; calls by dose curve; tested in HEK293 cells; also: potency is read from the fitted curve at half-maximal effect
Lassa entry inh – blocks Lassa virus binding to or entry into cells | Lassa virus pseudotype entry inhibition, cell reporter | Potency, µM (doses to about 37.9 µM), for the others: at the highest dose activity change, negative = inhibition, actives largely listed as inhibitors | 1.2% of 300,000 active; calls by dose curve; tested in HEK293 cells; also: potency is read from the fitted curve at half-maximal effect; nearly all actives have a fitted effect of over 50% in size
HCMV antiviral – inhibitors of human cytomegalovirus | HFF cells, HCMV-luciferase reporter, 72 h; active compounds read low | activity change, negative = inhibition, % at 57.5 µM | 4.5% of 410,000 active | AID 1259415; in the data active = activity change below about -60%; inconclusive = no clear call, values can overlap the other calls; inactive = above about -39%
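Human foreskin fibroblasts infected with luciferase-reporter HCMV at MOI 1 PFU/cell, compounds at two doses. Luciferase measured 72 h post infection; normalized to buffer-only basal and Salinomycin (10uM) controls.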
* = called active by the depositor; ? = inconclusive; / = no result given; ! = not active in a repeat; [ ] = dose if it differs, or a comment. % is scaled to controls: 0 for no effect and ±100 for the full control effect.

SMILES	HCV inh	FMDV inh	Marburg entry inh	Lassa entry inh	HCMV antiviral
Cc1ccc(C)c(NC(=O)CCc2c(C)n(C)c3cc(-c4ccccc4C)nn3c2=O)c1	/	-2%	/	-2%[46.1 µM]	1
CCOC(=O)CSc1nc2ccc(N3CCOCC3)cc2c(=O)n1Cc1ccccc1	2.8µM*	22%	3%	?	-6
CC(C)c1cc(-c2nc(-c3ccc(Cl)cc3)no2)n[nH]1	/	-16%	/	?	-68*
COc1cc2c(c(OC)c1OC)-c1ccc(NCc3ccccc3)c(=O)cc1C(NC(C)=O)CC2 (configuration not stated)	/	-25%	/	/	-80*
COc1ccc(NC(=O)Nc2c[nH]c(=O)[nH]c2=O)c(OC)c1	/	-9%	/	6%[46.1 µM]	1
CC1(C)CN(C2CCCCC2)C(=O)[C@@H]1CC(=O)Nc1ccccc1	/	/	/	2%[46.1 µM]	/
CCOc1cc(/C=C2\C(=O)N(c3nc(-c4ccc(Br)cc4)cs3)N=C2c2ccccc2)ccc1O	-21%	5.6µM*	-3%[46.1 µM]	21%	/
CCN1CCN(c2cc(C)c3cc(NC(=O)/C=C/c4ccc(OCCC(C)C)cc4)ccc3n2)CC1	/	?	0%[46.1 µM]	26%[46.1 µM]	-79*
Cc1ccnc(NC(=O)C2CCC(CNc3c(N4CCCC4)c(=O)c3=O)CC2)c1 (configuration not stated)	15%	10%	1%	/	-75*
FC(F)(F)c1ccc(Cl)c(NC2=NCCCCC2)c1	7%	-27%	2%[46.1 µM]	?	20
Cc1ccc(S(=O)(=O)Nc2ccc(S(=O)(=O)NCC3CCCO3)cc2)cc1 (configuration not stated)	-12%	6%	4%[46.1 µM]	0%[46.1 µM]	-10
COc1cc2c(cc1OC)C(C)N(C(=O)c1cccc([N+](=O)[O-])c1)CC2 (configuration not stated)	-28%	-22%	12%[46.1 µM]	17%	-74*
Cc1ccc(C(=O)c2cc(C)sc2NC(=O)CN2CCN(C(=O)c3ccco3)CC2)cc1	13µM*	?	?	?	5
CCN(Cc1ccccc1)S(=O)(=O)c1ccc2c(c1)CC(C)N2C(=O)C1CCC1 (configuration not stated)	/	-20%	/	2.8µM*	-35
Cc1ccc(C(=O)c2cn(CC(=O)NC3CCCCC3)c3nc(C)ccc3c2=O)cc1	/	-23%	/	-11%[46.1 µM]	6
COc1cc(OC)cc(-c2c(-c3ccsc3)c3cc(Br)ccc3n2C)c1	4%	-24%	/	/	-23
Cc1ccc(C(CC(=O)O)NC(=O)CCNC(=O)c2ccco2)cc1 (configuration not stated)	10%	-13%	1%[46.1 µM]	10%	-6
O=C(/C=C/Nc1ccc(F)cc1F)c1cccs1	0%	20µM*	?	1.4µM*	49
O=C(Nc1ccccc1)c1c(F)c(F)c(F)c(F)c1F	?	/	1%	-5%	?
O=S(=O)(c1ccc(F)cc1)N1CCN=C1SCc1cccnc1	6%	-5%	/	/	-67*
O=C(c1ccc2c(c1)N(Cc1cccc(Cl)c1)C(=O)c1ccccc1S2(=O)=O)N1CCN(Cc2ccccc2)CC1	/	-13%	/	?	-67*
COc1cccc(NC(=O)N2CCc3nc(Nc4cc(Cl)cc(Cl)c4)ncc3C2)c1	/	-23%	/	/	-67*
CCOC(=O)c1cc(-c2ccccc2)n(CC(=O)NCc2ccccc2OC)c1C	/	-10%	/	7.1µM*	-61*
O=C(CCS(=O)(=O)c1cc2c(cc1Cl)NC(=O)CO2)NCc1ccccc1	17%	8%	/	-23%[46.1 µM]	-20
CC(=O)/C=C/c1ccccc1	10%	-3%	/	/	-28
SMILES	HCV inh	FMDV inh	Marburg entry inh	Lassa entry inh	HCMV antiviral
COc1cc(OC)cc(C(=O)Nc2ccc(C(=O)c3ccncc3)cc2)c1	?	-21%	/	/	22
Cc1cc(O)c(C(C)C)cc1NC1=NS(=O)(=O)c2ccccc21	-3%	4%	-21%	-12%	-72*
CCC(=NCc1cc(OC)cc(OC)c1)c1c(O)n(C2CCCCC2)c(=O)[nH]c1=O	?	?	/	/	13
CC(C)c1c(C(=O)NCc2cccnc2)cnn1-c1nccc(-c2cccs2)n1	/	-17%	/	/	/
C[C@@H]1CN([C@@H](C)CO)C(=O)CCCn2nncc2CO[C@H]1CN(C)S(=O)(=O)c1ccc(C#N)cc1	/	-13%	/	/	-20
COc1ccc(Cc2nc(-c3ccc(-n4cccc4)cc3)no2)cc1OC	10µM*	?	/	/	?
O=C(Nc1ccccc1)N1CCN(c2nc(-c3ccccc3)ns2)CC1	1.8µM*	?	3%	5%	?
CCC(C)Nc1nc(N)c([N+](=O)[O-])c(Nc2ccccc2OC)n1 (configuration not stated)	13µM*	?	-17%[46.1 µM]	?	?
O=[N+]([O-])c1cc(F)c2cccnc2c1O	-24%	-13%	/	/	36
Cc1ccccc1C(=O)N1CCN(c2ccc(NC(=O)c3ccco3)cc2Cl)CC1	11µM*	?	?	10µM*	10
Oc1ccc(N=Nc2n[nH]c(-c3ccccc3)n2)cc1	0%	-18%	?	?	42
COc1ccc(C(=O)Nc2c(N)nc(SCC(=O)c3ccccc3)[nH]c2=O)cc1	6%	-1%	1%	0%	-1
CC(C)NC(=O)[C@H](CSCc1ccccc1)N1Cc2ccccc2C1=O	16%	-11%	3%	0%	5
CN(C)C(CNC(=O)c1cc(S(=O)(=O)N(C)c2ccccc2)ccc1Cl)c1ccccc1 (configuration not stated)	7.1µM*	-28%	?	?	?
Cc1csc2nc(COC(=O)c3ccc(NC(=O)c4ccccc4Br)cc3)cc(=O)n12	/	-3%	/	?	-72*
c1ccc(CN2CCN(c3ncnc4c3cnn4-c3ccccc3)CC2)cc1	/	?	/	?	25
CC(C)C(=O)Nc1cccc(NC(=S)NC(=O)c2ccc(Cl)cc2)c1	?	?	?	-29%	-73*
COc1cccc(/C=N/NC(=O)c2c(C)nc3ccc(Cl)cn23)c1O	2.5µM*	11%	1µM*	?	-99*
Cc1cc(C(=O)NC2CCCc3c2cnn3-c2cccc(C)c2C)n(C)n1 (configuration not stated)	0.32µM*	?	/	/	-40
c1ccc(-c2ccccc2OCCCCN2CCCCC2)cc1	?	-24%	7.1µM*	?	?
Cc1cc(-c2ccc(NS(=O)(=O)c3ccccc3)c(C)c2)ccc1NS(=O)(=O)c1ccccc1	8.9µM*	-1%	?	?	15
O=C(COc1cccc(C(F)(F)F)c1)Nc1ccc(S(=O)(=O)N2CCCCC2)cc1	25µM*	?	-27%[46.1 µM]	?	-24
CCC(C)(C)NC(=O)C(c1ccc(F)cc1)N(Cc1ccc(OC)cc1)C(=O)c1cnccn1 (configuration not stated)	4%	64%	1%[46.1 µM]	-3%	-66*
Cc1cc(-c2ccnc(-n3ncc(C(=O)NCC4COCCO4)c3C3CC3)n2)c(C)s1 (configuration not stated)	/	47%	/	/	/
Cc1ccc(C2CC(C(F)(F)F)n3nc(C(=O)NCc4c(C)nn(C)c4C)c(Cl)c3N2)cc1 (configuration not stated)	8.9µM*	25µM*	12µM*!	?	?
O=C(CCCN1CCC(O)(c2cccc(C(F)(F)F)c2)CC1)c1ccc(F)cc1	?	-20%	11µM*	?	66
CCSc1ccccc1C(=O)N1CCN(c2nc3ccccc3s2)CC1	/	?	/	-26%[46.1 µM]	-67*
O=C(NCCCn1ccnc1)c1ccc(Br)s1	17%	-6%	/	/	-36
Cc1ccc2ncc(C(=O)c3ccc(C)c(C)c3)c(S(=O)(=O)c3ccc(F)cc3)c2c1	/	-16%	?	/	-74*

Screens deposited in PubChem BioAssay by National Center for Advancing Translational Sciences (NCATS).
